Test results from PubChem BioAssay (NCI).
The panel holds about 83,000 compounds, 20% with a hit somewhere; the sample as a whole holds those more often.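 Values shown are percent growth following 48 h exposure of cells in 96-well plates to a single concentration of compound; below 10 was considered active.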 Values without a mark were called inactive. Activity calls are given as the source filed them.

system: NCI-H322M lung; assay: NCI-60 one-dose screen, 48 h (100 = growth as untreated, 0 = no growth, -100 = all killed); conditions: 10 µM unless noted

| Compound | growth |
| --- | --- |
| O=C(Nc1ccc(Cl)cc1)Oc1c(Cl)c(Cl)c(Cl)c(Cl)c1Cl | 95.2% |
| CC(=O)/C(=C/c1ccc([N+](=O)[O-])cc1)C(=O)c1ccccc1 | 100% |
| Cc1cccc(N2CCC(=O)NC2=S)c1 | 101% |
| Cc1ccc(S(=O)(=O)OCCCOS(=O)(=O)c2ccc(C)cc2)cc1 | 92.3% |
| CCOC(=O)c1c(C)nc2c(c1N)CC(=O)N2Cc1ccc(OC)cc1 | 41% |

system: HOP-62 NSCLC; assay: as above; conditions: 10 µM unless noted

| Compound | growth |
| --- | --- |
| CCNC(=O)Oc1ccc(/C(=C(/C)Cc2ccc(OC)cc2)c2ccc(OCCN3CCCCC3)cc2)cc1 | 91.5% |
| COC(=O)C(Cc1ccccc1)NC(=O)c1ccc(NC(=O)c2[nH]c(C)c(Cl)c2Cl)c(OC(C)C)c1 (stereo unspecified) | 90.3% |
| Cc1ccc(S(=O)(=O)Oc2ccc3sc4cccc(NCCN(C)C)c4c(=O)c3c2)cc1 | -89.6% (active) |
| O=C(Nc1ncccc1OCc1ccccc1)NC1CCCCCC1 | 102% |
| CCNc1nc(O)c(/C=C2\C=Nc3ncccc32)s1 | -26.5% (active) |
| Ic1ccccc1I | 90.3% |
| CC1=C2[C@@H](CC1)[C@]1(C)O[C@@](C3CCCCC3)(C[C@H]1OC(=O)CO)[C@H]2OC(=O)/C=C/c1ccccc1 | 91% |
| Cc1ccc(-c2csc(NC(=O)c3ccccc3CN3C(=O)c4ccccc4C3=O)n2)cc1 | 99.1% |
| Oc1c(CN2CCCC2)cc(CSCc2ccccc2)c2cccnc12 | 4.78% (active) |
| Cc1ccc(-c2nc(SCc3nc4cc(Cl)c(Cl)cc4[nH]3)[nH]c(=O)c2C#N)cc1 | 91.9% |
| CC/C=C\CCC/C=C1/C(=O)C=C[C@@H]1C/C=C\CCCC(=O)OC | 42.3% |
| C=C1C(=O)O[C@H]2[C@H]1CC/C(Cn1cc(CCC)nn1)=C\CC[C@@]1(C)O[C@@H]21 | 73.9% |
| CN(C)CCCC1(c2ccc(F)cc2)OCc2cc(-c3ccc4cc[nH]c4c3)ccc21 (stereo unspecified) | 74.9% |
| COc1ccc(CCN(CC(=O)N(CC(N)=O)C2CCC[C@@H]2OCc2ccccc2)C(=O)CN(C(=O)CN(CCc2ccc(Cl)cc2)C(=O)CN(C(=O)CN(C)Cc2ccccc2F)[C@H](C)C2CCCCC2)[C@H](C)C2CCCCC2)cc1OC (stereo partly specified) | 41.8% |
| COc1ccc(C(=O)Cn2c(C(=O)c3ccc(Cl)cc3)nc3ccccc32)cc1 | 81.8% |
| O=C1/C(=C/c2ccccc2F)CN(C(=O)C(Cl)Cl)C/C1=C\c1ccccc1F | 13.8% |

| Compound | growth |
| --- | --- |
| CCOC(=O)C1=C(C)C(Cl)=N/C1=C\c1[nH]c(Cl)c(C)c1C(=O)OCC | 96.5% |
| COc1ccc(/C=C/C(c2cc(OC)c(OC)c(OC)c2)n2cncn2)cc1 (stereo unspecified) | 41.8% |
| CCN1C(=O)N(CC)C2C1NC(=S)N2/N=C/c1ccc(C(F)(F)F)cc1 (stereo unspecified) | 71.2% |
| C[C@H](CCCC(=O)NCC#CCN1CCN(C)CC1)[C@H]1CC[C@H]2[C@@H]3CC[C@@H]4CC(=O)CC[C@]4(C)[C@H]3CC[C@]12C | 96.2% |
| Fc1cccc(-c2ccc3c(c2)C2(CCNCC2)CN3)c1 | 105% |
| CCN1C(=O)N(CC)C2Nn3c(s/c(=C\c4ccccc4Br)c3=O)=NC21 (stereo unspecified) | 37% |
| O=C(NCc1cccc(CNC(=O)Nc2nc3ccccc3[nH]2)c1)Nc1nc2ccccc2[nH]1 | -46.2% (active) |
| O=C1Nc2ccccc2/C1=C\c1c[nH]c2ccc(Br)cc12 | 56.5% |
| COc1cc(C2C(C(=O)OCc3ccccc3)=C(C)NC(C)=C2C(=O)OCc2ccccc2)cc(OC)c1OC | 51% |
| CCn1cc(CNc2ccc(C(=O)Nc3cc4cc(OC)c(OC)cc4c(C)n3)cc2)cn1 | 39.6% |
| COc1cc(/C=C/C(=O)/C=C(O)/C=C/c2ccc(OC(=O)C34CC5CC(CC(C5)C3)C4)c(OC)c2)ccc1OC(=O)C12CC3CC(CC(C3)C1)C2 | 99.1% |
| COc1ccc(C2=CN3CC=CC3CC2=O)cc1 (stereo unspecified) | 91.1% |
| C=C(C)[C@@H]1CCC[C@]2(C(=O)O)CC[C@]3(C)[C@@H](CC[C@@H]4[C@@]5(C)C/C(=C/c6ccncc6)C(=O)C(C)(C)[C@@H]5CC[C@]43C)[C@@H]12 | 50.4% |
| FC(F)(F)c1ccc(Cn2cc(CSc3nc4ccccc4s3)nn2)cc1 | 89% |
| CCCn1nc(C(=O)N(C)Cc2ccccc2)c2c1CCC(N1CCc3ccccc31)C2 (stereo unspecified) | 103% |
